# Tests used:
# Assay in all cases: SPOT peptide array binding signal intensity (averaged, normalized) (arbitrary units (background-subtracted, floor 0; scale differs between SH3 domains)); higher = stronger binding of the SH3 domain to the peptide
# AgAbp1 = target: AgAbp1
# How it was run: (§1)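 GST-fused SH3 domains, from four yeast species, were produced in E. coli BL21(DE3) and captured on glutathione Sepharose. Membranes of cellulose carrying synthetic 15-mer peptides, in which cysteines had been replaced by serines, were exposed to each domain at 10 μg/ml overnight at 4°C in TBS-based blocking buffer. After anti-GST antibody, an HRP anti-mouse secondary and luminol, spots were imaged and quantified using Genespotter. Binding signal is normalized and background-subtracted spot intensity, averaged over replicates, in arbitrary units that differ between domains.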
# AgBbc1 = target: AgBbc1
# How it was run: as §1
# AgBem1-D1 = target: AgBem1-D1
# How it was run: as §1
# AgBzz1-D1 = target: AgBzz1-D1
# How it was run: as §1
# AgBzz1-D2 = target: AgBzz1-D2
# How it was run: as §1
# AgCyk3 = target: AgCyk3
# How it was run: as §1
# AgFus1 = target: AgFus1
# How it was run: as §1
# AgHof1 = target: AgHof1
# How it was run: as §1
# AgHse1 = target: AgHse1
# How it was run: as §1
# AgLsb1 = target: AgLsb1
# How it was run: as §1
# AgLsb4 = target: AgLsb4
# How it was run: as §1
# AgMyo5 = target: AgMyo5
# How it was run: as §1
# AgNbp2 = target: AgNbp2
# How it was run: as §1
# AgRvs167 = target: AgRvs167
# How it was run: as §1
# AgSho1 = target: AgSho1
# How it was run: as §1
# AgSla1-D1-D2 = target: AgSla1-D1-D2
# How it was run: as §1
# AgSla1-D3 = target: AgSla1-D3
# How it was run: as §1
# CaAbp1-D1 = target: CaAbp1-D1
# How it was run: as §1
# CaAbp1-D2 = target: CaAbp1-D2
# How it was run: as §1
# CaBbc1 = target: CaBbc1
# How it was run: as §1
# CaBem1-D1 = target: CaBem1-D1
# How it was run: as §1
# CaBzz1-D1 = target: CaBzz1-D1
# How it was run: as §1
# CaBzz1-D2 = target: CaBzz1-D2
# How it was run: as §1
# CaCyk3 = target: CaCyk3
# How it was run: as §1
# CaFus1 = target: CaFus1
# How it was run: as §1
# CaHof1 = target: CaHof1
# How it was run: as §1
# CaHse1 = target: CaHse1
# How it was run: as §1
# CaLsb1 = target: CaLsb1
# How it was run: as §1
# CaLsb4 = target: CaLsb4
# How it was run: as §1
# CaMyo5 = target: CaMyo5
# How it was run: as §1
# CaNbp2 = target: CaNbp2
# How it was run: as §1
# CaRvs167 = target: CaRvs167
# How it was run: as §1
# CaRvs167-3 = target: CaRvs167-3
# How it was run: as §1
# CaSho1 = target: CaSho1
# How it was run: as §1
# CaSla1-D1-D2 = target: CaSla1-D1-D2
# How it was run: as §1
# CaSla1-D3 = target: CaSla1-D3
# How it was run: as §1
# ScAbp1 = target: ScAbp1
# How it was run: as §1
binder,measurement,setting,value
TPRLSLPRLPNKHHW,SPOT peptide array binding signal intensity,AgAbp1,88
same,SPOT peptide array binding signal intensity,AgBbc1,1.5
same,SPOT peptide array binding signal intensity,AgBem1-D1,≤ 0
same,SPOT peptide array binding signal intensity,AgBzz1-D1,12.5
same,SPOT peptide array binding signal intensity,AgBzz1-D2,23.5
same,SPOT peptide array binding signal intensity,AgCyk3,≤ 0
same,SPOT peptide array binding signal intensity,AgFus1,15.5
same,SPOT peptide array binding signal intensity,AgHof1,685
same,SPOT peptide array binding signal intensity,AgHse1,271
same,SPOT peptide array binding signal intensity,AgLsb1,1
same,SPOT peptide array binding signal intensity,AgLsb4,33.5
same,SPOT peptide array binding signal intensity,AgMyo5,≤ 0
same,SPOT peptide array binding signal intensity,AgNbp2,26
same,SPOT peptide array binding signal intensity,AgRvs167,2.67
same,SPOT peptide array binding signal intensity,AgSho1,274
same,SPOT peptide array binding signal intensity,AgSla1-D1-D2,7
same,SPOT peptide array binding signal intensity,AgSla1-D3,≤ 0
same,SPOT peptide array binding signal intensity,CaAbp1-D1,314
same,SPOT peptide array binding signal intensity,CaAbp1-D2,675
same,SPOT peptide array binding signal intensity,CaBbc1,30.2
same,SPOT peptide array binding signal intensity,CaBem1-D1,≤ 0
same,SPOT peptide array binding signal intensity,CaBzz1-D1,≤ 0
same,SPOT peptide array binding signal intensity,CaBzz1-D2,34.5
same,SPOT peptide array binding signal intensity,CaCyk3,≤ 0
same,SPOT peptide array binding signal intensity,CaFus1,50.5
same,SPOT peptide array binding signal intensity,CaHof1,1
same,SPOT peptide array binding signal intensity,CaHse1,73
same,SPOT peptide array binding signal intensity,CaLsb1,≤ 0
same,SPOT peptide array binding signal intensity,CaLsb4,70
same,SPOT peptide array binding signal intensity,CaMyo5,≤ 0
same,SPOT peptide array binding signal intensity,CaNbp2,116
same,SPOT peptide array binding signal intensity,CaRvs167,2.83
same,SPOT peptide array binding signal intensity,CaRvs167-3,4.75
same,SPOT peptide array binding signal intensity,CaSho1,89
same,SPOT peptide array binding signal intensity,CaSla1-D1-D2,256
same,SPOT peptide array binding signal intensity,CaSla1-D3,1.5
same,SPOT peptide array binding signal intensity,ScAbp1,0.5

# — the supplement of paper PMC4466140
